Most compounds without a hit are left out; they make up all but 2.1% or so of the library.
PLC-beta3 inh – inhibitors of human phospholipase C beta3. Q01970. Purified PLC-beta3, fluorogenic substrate, fluorescence. inhibition, % at 12.2 µM. 370,000 tested, 0.18% active. AID 720704; in the data active means inhibition above about 11%
ADAM10 inh – inhibitors of human ADAM10; recombinant ADAM10, EDANS/DABCYL FRET peptide cleavage, 3 h; inhibition, % at 7 µM; 370,000 tested, 0.62% active; AID 720582;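 active means inhibition above a per-campaign cutoff equal to the mean of compounds falling between control-based bounds plus 3 SD, cut at about 20% in these data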
PLC-gamma1 inh – blocks human PLC-gamma1 enzyme activity. P19174. purified PLC-gamma1, fluorogenic substrate, fluorescence. inhibition, % at 12.2 µM. 370,000 tested, 0.84% active. AID 720700; in the data active means inhibition above about 9.5%
Rce1 inh – blocks yeast Ras-converting enzyme | yeast membranes, quenched prenylated peptide cleavage fluorescence | calls only | Q03530 | 290,000 tested, 0.27% active;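 active means fall in fluorescence gain of 50% or more versus controls, with final raw signal at or below 3038400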
Target sequence (Q03530 whole entry, looked up): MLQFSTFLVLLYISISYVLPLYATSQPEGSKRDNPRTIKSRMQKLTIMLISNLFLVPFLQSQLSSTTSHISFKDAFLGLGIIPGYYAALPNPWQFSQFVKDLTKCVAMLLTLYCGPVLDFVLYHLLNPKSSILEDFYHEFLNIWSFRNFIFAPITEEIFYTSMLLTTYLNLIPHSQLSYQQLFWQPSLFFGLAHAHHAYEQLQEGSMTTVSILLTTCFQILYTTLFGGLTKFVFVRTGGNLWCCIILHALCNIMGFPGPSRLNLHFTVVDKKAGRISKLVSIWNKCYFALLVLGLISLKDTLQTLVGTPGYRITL
ADAM17 inh – inhibitors of human ADAM17. P78536. recombinant ADAM17, EDANS/DABCYL FRET peptide cleavage. inhibition, % at 6.95 µM. 370,000 tested, 0.83% active;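 active means inhibition above the mean of compounds lying between control limits plus 3 SD, set per campaign, cut at about 8.5% in these data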
ADAM10 confirm – confirmation of inhibitors of human ADAM10 | shares compounds with ADAM10 inh | inhibition, % at 6.95 µM | 2,100 tested, 1% active | AID 743208 | ADAM10 QFRET peptide cleavage, EDANS fluorescence;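 active means inhibition above about 20% chosen separately for each screening run, limit read from the data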
ADAM17 ctr – counter-screen for ADAM10 exosite inhibitors: inhibitors of human ADAM17; ADAM17 QFRET peptide cleavage, EDANS fluorescence; shares compounds with ADAM10 inh; AID 743214; inhibition, % at 6.95 µM; 2,100 tested, 0.5% active;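 active means mean triplicate inhibition above the solvent-only control wells' mean plus 3 SD, cut at about 12% in these data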
ADAM10 counter – ADAM10 inhibition, counter-screen for ADAM17 exosite hits. recombinant ADAM10, EDANS/DABCYL FRET peptide cleavage, 3 h. 2,900 tested, 47% active. inhibition, % at 6.95 µM. shares compounds with ADAM17 inh;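 active means mean inhibition over the triplicate runs exceeds the activity threshold set in the earlier primary screen, cut at about 20% in these data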
ADAM17 confirm – human ADAM17 inhibition, confirmation | shares compounds with ADAM17 inh | recombinant ADAM17, EDANS/DABCYL QFRET peptide cleavage | inhibition, % at 6.95 µM | 2,900 tested, 65% active;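 active means mean inhibition across replicates above the hit cutoff set in the primary screen, cut at about 8.5% in these data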
Each line names hits and unclear results; the compound was inactive in the other large screens (follow-up assays come after a bar, where shown).

COc1ccccc1CNC(=O)C/C(C)=N/NC(=O)Cc1ccc(OC)c(OC)c1	none
O=C(/C=C/C=C/c1ccccc1)CC1(O)C(=O)N(CCc2ccccc2)c2ccccc21 (configuration not stated)	ADAM10 inh 21, ADAM17 inh 9.3 | ADAM10 confirm inactive | ADAM17 ctr inactive | ADAM10 counter 36 | ADAM17 confirm 19
O=[N+]([O-])c1cc(S(=O)(=O)Nc2ccccc2)ccc1N1CCN(c2ccccc2)CC1	ADAM10 inh 24.0, ADAM17 inh 11.1 | ADAM10 confirm inactive | ADAM17 ctr inactive | ADAM10 counter 38.3 | ADAM17 confirm 20.8
COc1ccc(CN2C(=O)c3ccnn3CC2(C)c2nnnn2-c2c(C)cccc2C)cc1 (configuration not stated)	none (no result: Rce1 inh)
O=C(OCCCN=C1NS(=O)(=O)c2ccccc21)c1ccc([N+](=O)[O-])cc1	none
COc1ccc(Cl)cc1-c1n[nH]c(=S)n1C1CCCCC1	ADAM10 inh 29, ADAM17 inh 8.7 | ADAM10 confirm inactive | ADAM17 ctr inactive | ADAM10 counter 34 | ADAM17 confirm 21
CCOc1ccc(-n2c(SCC(=O)Nc3ccc(S(=O)(=O)Nc4nccs4)cc3)nnc2-c2ccc(C(C)(C)C)cc2)cc1	ADAM10 inh 21.9, ADAM17 inh 12.4 (no result: Rce1 inh) | ADAM10 confirm inactive | ADAM17 ctr inactive | ADAM10 counter 39.9 | ADAM17 confirm 20.9
O=C(Nc1nc2ccc(F)cc2s1)C1CCN(S(=O)(=O)c2cc([N+](=O)[O-])ccc2Cl)CC1	ADAM10 inh 21, ADAM17 inh 8.8 | ADAM10 confirm inactive | ADAM17 ctr inactive | ADAM10 counter inactive | ADAM17 confirm 13
C=CC[C@@H](CC(=O)NCCO)C(=O)N[C@@H](COC(=O)[C@@H](CC=C)Cc1ccc(F)cc1)Cc1c[nH]c2ccccc12	none (no result: Rce1 inh)
Cc1ccc(S(=O)(=O)N(C)C[C@@H]2OCc3ccccc3-c3c(n(C)c4ccccc34)C(=O)N([C@H](C)CO)C[C@@H]2C)cc1	ADAM10 inh 26.7, ADAM17 inh 12.0 (no result: Rce1 inh) | ADAM10 confirm inactive | ADAM17 ctr inactive | ADAM10 counter 38.5 | ADAM17 confirm 20.8
COc1ccc(NC(=O)CCC(=O)Nc2nnc(C(C)C)s2)cc1Cl	none
CC(OC(=O)c1cccc(S(=O)(=O)Nc2cccc(C(F)(F)F)c2)c1)C(=O)Nc1ccc2c(c1)OCCO2 (configuration not stated)	ADAM10 inh 28.3, ADAM17 inh 9.2 | ADAM10 confirm inactive | ADAM17 ctr inactive | ADAM10 counter 27.5 | ADAM17 confirm 14.5
CC1CN(Cc2ccccc2)C(C)CC1O (configuration not stated)	none
CC1(Cc2ccc(C(F)(F)F)o2)C(=O)Nc2cc(-c3ccc(F)cc3F)ccc21 (configuration not stated)	ADAM10 inh 45, ADAM17 inh 13 (no result: Rce1 inh) | ADAM10 confirm inactive | ADAM17 ctr inactive | ADAM10 counter 44 | ADAM17 confirm 24
Cc1cccc(C)c1NC(=O)C1(C)CSCC(=O)N1CCc1ccccc1F (configuration not stated)	none (no result: Rce1 inh)
C=CCC[C@H](Cc1ccc(F)cc1)C(=O)OC[C@@H](Cc1c[nH]c2ccccc12)NC(=O)[C@@H](CC=C)CC(=O)NCCO	ADAM10 inh 27.4, ADAM17 inh 16.7 (no result: Rce1 inh) | ADAM10 confirm inactive | ADAM17 ctr inactive | ADAM10 counter 35.2 | ADAM17 confirm 16.8
Cc1c(O)ccc(C(=O)COc2ccccc2F)c1O	ADAM10 inh 22, ADAM17 inh 12 | ADAM10 confirm inactive | ADAM17 ctr inactive | ADAM10 counter 27 | ADAM17 confirm 12
CN(C)[C@H]1CCN(c2ccc3c(c2)O[C@@H]2CCN(C2)S3(=O)=O)C1	none (no result: Rce1 inh)
CCOc1ccc(/C=C2/Sc3ccc(C(=O)N4CCOCC4)cc3N(C)C2=O)cc1OC	none
CCOc1ccc(OCC)c(NC(=O)C2CCCN(S(=O)(=O)c3cccs3)C2)c1 (configuration not stated)	ADAM10 inh 28.4, ADAM17 inh 11.8 (no result: Rce1 inh) | ADAM10 confirm inactive | ADAM17 ctr inactive | ADAM10 counter inactive | ADAM17 confirm inactive
COC(=O)CCC(NC(=O)c1cc(-c2ccc3c(c2)OCCO3)oc1C)C(=O)OC (configuration not stated)	none
COc1ccccc1-c1csc(C(NC(C)=O)c2cccc(F)c2)n1 (configuration not stated)	none (no result: Rce1 inh)
OC(c1ccccc1)(c1nc(-c2ccc3c(c2)OCO3)cs1)C(F)(F)F (configuration not stated)	ADAM10 inh 23, ADAM17 inh 9.2 (no result: Rce1 inh) | ADAM10 confirm inactive | ADAM17 ctr inactive | ADAM10 counter 25 | ADAM17 confirm 14
O=C(O)c1ccccc1/C=N/NC(=O)C1CCCCC1	none
O=C(CCNS(=O)(=O)c1ccccc1F)N1CCN(Cc2ccccc2)CC1	none
O=C(c1ccc2c(=O)n(Cc3ccc(Cl)cc3)c(=S)[nH]c2c1)N1CCOCC1	none
COc1ccc(C2CC(c3ccccc3)=NN2C(=O)COC(=O)c2cccnc2Cl)cc1 (configuration not stated)	ADAM10 inh 20, ADAM17 inh 8.9 | ADAM10 confirm inactive | ADAM17 ctr inactive | ADAM10 counter inactive | ADAM17 confirm 9.3
C=CC[C@H](CC(=O)N(CCO)Cc1ccccc1)C(=O)N[C@H](COC(=O)[C@@H](CC=C)Cc1ccc(F)cc1)Cc1ccccc1	ADAM10 inh 20.7, ADAM17 inh 10.8 (no result: Rce1 inh) | ADAM10 confirm inactive | ADAM17 ctr inactive | ADAM10 counter 24.9 | ADAM17 confirm 15.7
OCCNc1nc(Nc2ccccc2Oc2ccccc2)nc(N2CCCC2)n1	ADAM10 inh 27, ADAM17 inh 12 | ADAM10 confirm inactive | ADAM17 ctr inactive | ADAM10 counter 21 | ADAM17 confirm 13
O=[N+]([O-])c1ccc(O)c(/C=N/Nc2ccccn2)c1	ADAM10 inh 24, ADAM17 inh 30 | ADAM10 confirm 29 | ADAM17 ctr 31 | ADAM10 counter 48 | ADAM17 confirm 54
CC(C)c1csc(CN2CCC(N3CCC(C(=O)N4CCOCC4)CC3)CC2)n1	none
O=S(=O)(c1ccc(Cl)cc1)N1CCCc2ccccc21	none
O=C(C(=O)N1CCN(c2ccccc2Cl)CC1)c1c[nH]c2ccccc12	ADAM10 inh 26, ADAM17 inh 14 | ADAM10 confirm inactive | ADAM17 ctr inactive | ADAM10 counter 21 | ADAM17 confirm 12
CC1OC2(OC1C)C(=O)Nc1ccccc12 (configuration not stated)	none
